Experiment [1] is described as follows: inhibitors of TNFa-induced NFkB p65 translocation, primary screen, imaging, HUVEC, MLSMR starter and 10KST1 sets (AID 438;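 active = inhibition above 20% together with a positive visual image hit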;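 note: compound added about 3h40 before a 20 min TNFalpha stimulation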;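 for inhibition: signal is the nuclear over cytoplasmic p65 intensity ratio per well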). The settings on record: HUVEC TNFa-induced p65 nuclear translocation; cell count: measured here: nuclei count (cytotoxicity indicator), at 2.08 µM; inhibition: at 2 µM, stronger effect = higher value, 0% TNFa-plus-vehicle, 100% no-TNFa wells.
A short description of experiment [2]: reduction of polyQ htt aggregates in cells – imaging, exon1htt(103Q)mCFP cells, high-content imaging, primary screen (AID 483;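 active = visual image review flags a hit and inhibition of aggregation exceeds 20%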;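 note: compound exposure lasted 3 days before fixation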;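 for nuclei count: percent of the per-plate median nuclei count of sample wells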). The settings on record: exon1htt(103Q)mCFP cell line, aggregate imaging, at 2 µM; inhibition of aggregation: stronger effect = higher value; nuclei count: measured here: cell count, toxicity.
Experiment [3] is described as follows: endothelial E-selectin expression blockers – imaging, HUVEC, immunofluorescence, MLSMR starter and 10KST1 sets, primary screen (AID 487;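 active = visually confirmed hit in the image check and inhibition above 20%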;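 for inhibition: signal is fraction of cell area covered by stained E-selectin grains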;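 for nuclei count: 100% = median nuclei count of all wells on the same plate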). The settings on record: HUVEC TNFalpha-induced E-selectin immunofluorescence imaging, at 2 µM; inhibition: stronger effect = higher value; nuclei count: measured here: cell number, toxicity.
Experiment [4] is described as follows: Primary imaging screen for DUSP6 inhibitors that restore phospho-Erk in transfected HeLa cells, chemical complementation (AID 609;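 active = compounds giving at least 50% inhibition in the cell-based MKP-3 phosphatase rescue imaging test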;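 for inhibition: phospho-Erk level distribution per well compared with pooled transfected vehicle control wells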). The settings on record: HeLa MKP-3 transfected, phospho-Erk imaging KS statistic, at 10 µM, cells stimulated with TPA for 15 min.
The target in experiment [5] is Dual specificity protein phosphatase 6 (Homo sapiens) (UniProt Q16828). The experiment is described as above. The settings on record: HeLa MKP-3 transfected, phospho-Erk imaging KS statistic; at 10 µM; stronger effect = higher value; cells stimulated with TPA for 15 min.
In experiment [6] the target is Voltage-gated potassium channel subunit beta-2 (Rattus norvegicus) (UniProt P62483). Nature of the experiment: inhibitors of rat Kvbeta2 reductase activity – biochemical, NADPH fluorescence, primary screen (AID 622;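 active = fluorescence slope higher than the sample average by over 3 SD, cut at about -0.22 in these data, passing the limit was not always enough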;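 note: slope of raw intensity against log time taken from 70 to 1610 s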). The settings on record: recombinant KvBeta, 4-cyanobenzaldehyde reduction, at 10 µM, stronger effect = higher value.
For experiment [7] the target is unchanged. Nature of the experiment: enhancers of rat Kvbeta2 NADPH turnover – biochemical, NADPH fluorescence, primary screen (AID 623;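 active = NADPH fluorescence slope more negative than the mean of all samples by about 3 SD, 99.7% confidence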;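 note: fluorescence intensity change per second fitted from 20 to 320 s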). The settings on record: Recombinant KvBeta, NADPH fluorescence decrease slope, 10 min; at 10 µM; stronger effect = lower value.
For experiment [8], the target named is Alpha-2C adrenergic receptor (Homo sapiens) (UniProt P18825). The experiment in a line: compounds altering alpha2C-coupled GIRK flux – cell-based, HEK293 alpha2C/GIRK1/2, thallium flux, primary screen (AID 624;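 active = fluorescence slope after compound addition differing from the mean of all screened samples at 99.7% confidence, in either direction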;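 note: slope of fluorescence ratio to pre-addition baseline per second over 15 to 24 s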). The settings on record: thallium flux BTC fluorescence, at 10 µM, actives lie on both sides.
The nature of experiment [9]: inhibitors of larval lipid processing in zebrafish, primary screen, whole organism, PED6 fluorescence, gall bladder and intestine (AID 686;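 active = a full or partial loss of lipid-probe fluorescence in the fish gall bladder, intestine or both, judged by eye; inactive = no fluorescence loss, or compound toxic to the fish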;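 note: larvae 5 to 7 days old with five fish per well; signal comes from phospholipase A2 cleavage of quenched PED6 carried via bile; overnight exposure to compound and PED6 before scoring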). The settings on record: Zebrafish larvae PED6 lipid processing, fluorescence scoring; screened at 20 µM (by protocol).
The nature of experiment [10]: loss of swimming-algae plug formation – whole organism, Chlamydomonas reinhardtii, WT vs cilia-less mutant, absorbance, 96-well, primary screen (AID 463189).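 Note: 0% = wild type cc124 cells in DMSO and 100% = ciliumless bld1 mutant cells.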 The settings on record: Chlamydomonas reinhardtii gravitaxis, OD600 absorbance, 2 days; at 10 µM; stronger effect = higher value.
Experiment [11] in a line: blockers of RIG-like receptor reporter activation – cell-based, Sendai virus stimulus, luciferase, 10K MLSCN set, TLR/RLR signaling modifier project, primary screen (AID 602276;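 active = inhibition at or above 50% at 10 µM; inactive = inhibition below 50%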;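 note: firefly luciferase from ISG56 promoter only with Renilla not read in this screen; 0% = Sendai virus plus DMSO and 100% = medium plus DMSO without virus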). The settings on record: HEK293 RL24 IRF3 luciferase reporter, at 10 µM, stronger effect = higher value. (A reporter such as luciferase makes a cellular process visible.)
Experiment [12] is described as follows: TLR3 IRF3 reporter activation blockers – cell-based, poly I:C stimulus, luciferase, 10K MLSCN set, primary screen (AID 602277;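 active = inhibition of the reporter signal at or above 50%; inactive = inhibition below 50%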). The settings on record: HEK293-TLR3 RL24 IRF3 luciferase reporter, at 10 µM, stronger effect = higher value.
Where [13] appears, read: measured here: cell density z-score.
Where [14] appears, read: measured here: nuclear c-Myc green intensity z-score.
[15] abbreviates: measured here: nuclear pErk red intensity z-score, stronger effect = higher value.

“And” between values parts separate entries of the source, which are not always exact repeats. Equal values may be shown once. The source made the active and inactive calls.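 Rule for the calls, unless noted: active = inhibition at or above 50% relative to wild type and mutant plate controls; inactive = inhibition below 50%.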

Sequence of Dual specificity protein phosphatase 6 (Homo sapiens) (Q16828 whole entry, looked up): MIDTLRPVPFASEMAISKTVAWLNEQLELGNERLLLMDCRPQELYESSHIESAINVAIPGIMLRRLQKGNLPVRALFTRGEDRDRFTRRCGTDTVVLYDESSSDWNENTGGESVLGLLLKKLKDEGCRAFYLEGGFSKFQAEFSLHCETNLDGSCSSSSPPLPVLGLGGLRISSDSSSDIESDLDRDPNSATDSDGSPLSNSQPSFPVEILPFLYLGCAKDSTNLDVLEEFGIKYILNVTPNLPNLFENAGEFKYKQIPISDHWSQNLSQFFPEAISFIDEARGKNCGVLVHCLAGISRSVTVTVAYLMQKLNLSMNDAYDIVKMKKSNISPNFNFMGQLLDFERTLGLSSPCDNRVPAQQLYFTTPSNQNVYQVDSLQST
Sequence of Alpha-2C adrenergic receptor (Homo sapiens) (P18825 whole entry, looked up): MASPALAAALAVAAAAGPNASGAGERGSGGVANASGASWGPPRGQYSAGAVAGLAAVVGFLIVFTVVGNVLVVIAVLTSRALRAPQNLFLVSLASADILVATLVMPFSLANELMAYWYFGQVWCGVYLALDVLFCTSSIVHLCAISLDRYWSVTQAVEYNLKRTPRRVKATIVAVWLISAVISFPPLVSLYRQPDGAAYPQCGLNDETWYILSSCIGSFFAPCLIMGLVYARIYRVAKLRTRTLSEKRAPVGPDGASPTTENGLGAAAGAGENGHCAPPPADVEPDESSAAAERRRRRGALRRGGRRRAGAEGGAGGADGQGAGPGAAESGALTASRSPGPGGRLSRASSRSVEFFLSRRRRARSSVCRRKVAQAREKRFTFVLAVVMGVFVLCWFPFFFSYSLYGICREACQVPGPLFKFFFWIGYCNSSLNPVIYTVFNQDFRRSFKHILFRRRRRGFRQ
Sequence of Voltage-gated potassium channel subunit beta-2 (Rattus norvegicus) (P62483 whole entry, looked up): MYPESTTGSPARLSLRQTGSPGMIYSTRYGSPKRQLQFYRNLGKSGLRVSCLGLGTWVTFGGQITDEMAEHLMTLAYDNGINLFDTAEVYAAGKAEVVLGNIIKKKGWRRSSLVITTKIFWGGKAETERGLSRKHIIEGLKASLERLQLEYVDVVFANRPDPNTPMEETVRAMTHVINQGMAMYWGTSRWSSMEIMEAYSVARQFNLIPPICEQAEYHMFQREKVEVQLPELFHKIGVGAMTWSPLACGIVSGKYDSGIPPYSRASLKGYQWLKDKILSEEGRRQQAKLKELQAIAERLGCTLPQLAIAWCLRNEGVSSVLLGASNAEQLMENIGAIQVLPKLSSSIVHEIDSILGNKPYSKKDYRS

The inhibition is the change of the read-out against control, counted positive when it falls. In the case of `COc1ccc(CCN(C)CCCC(C#N)(c2cc(OC)c(OC)c(OC)c2)C(C)C)cc1OC` (stereo not given), the cell count in experiment [1] was 602. For the same compound, the inhibition in experiment [1] is 1.1% (inactive); in [3], -34.1% (inactive); in [5] it was 30.1% (inactive); in [10], 4.56% (inactive) and -3.63% (inactive); in experiment [11], 3.72% (inactive); in experiment [12], 17% (inactive). In addition, the inhibition of aggregation in experiment [2] is 6% (inactive). In addition, the nuclei count came out at 88.6% in experiment [2] and 114% in experiment [3]. Moreover, the z-score in [4] (setting [13]) was 2.13; in experiment [4] (setting [14]), 0.829; in experiment [4] (setting [15]), -0.736. The fluorescence slope in [6] is -0.466 (inactive). Besides, the NADPH fluorescence slope in [7] was -1e-05 (inactive). The slope in experiment [8] was 0.00502 (inactive). In addition, the compound was classed as inactive in experiment [9].

Regarding `COc1cccc(-c2nnc3sc(-c4ccc(C)cc4)nn23)c1`, the cell count in experiment [1] came to 634. The inhibition in [1] was 3.3% (inactive); in experiment [3] it was -24.2% (inactive); in experiment [5], -4.27% (inactive); in experiment [10] it was 5.03% (inactive); in [11], 2.84% (inactive); in experiment [12] it was 34.9% (inactive). In addition, the inhibition of aggregation in experiment [2] is 11.6% (inactive). Besides, the values for the nuclei count in experiment [2] and in experiment [3] were 77.9% and 121%, respectively. The z-score in experiment [4] (setting [13]) was -0.746; in experiment [4] (setting [14]) it was -0.965; in experiment [4] (setting [15]), 1.01. Further, in experiment [6], the fluorescence slope is -0.414 (inactive). In [7], the NADPH fluorescence slope is -0.000137 (inactive). For the same compound, in [8], the slope is 0.00537 (inactive). The compound was called inactive in experiment [9].

For `O=C(CCCN1CC=C(n2c(=O)[nH]c3ccccc32)CC1)c1ccc(F)cc1`, the cell count in experiment [1] was found to be 658. The inhibition in experiment [1] is -2.1% (inactive); in experiment [3] it was -156% (inactive); in experiment [5] it was 19.2% (inactive); in [10] it was 5.84% (inactive); in experiment [11], -12.2% (inactive); in experiment [12], -37.3% (inactive). Besides, in [2], the inhibition of aggregation is -8.1% (inactive). Moreover, the nuclei count in experiment [2] is 105%; in [3] it was 128%. Moreover, the z-score was -0.186 in experiment [4] (setting [13]), 0.167 in [4] (setting [14]) and 0.602 in experiment [4] (setting [15]). Further, in [6], the fluorescence slope was -0.516 (inactive). For the same compound, the NADPH fluorescence slope in experiment [7] was -7.4e-05 (inactive). Besides, the slope in [8] was 0.00484 (inactive). Moreover, the compound was classed as inactive in [9].

As for `COc1ccc(-n2c(SCC(N)=O)nc3sc4c(c3c2=O)CCN(C)C4)cc1`, the cell count in experiment [1] was found to be 537. Moreover, the inhibition in experiment [1] was -5.6% (inactive); in experiment [3] it was -51.4% (inactive); in experiment [5], -2.69% (inactive); in experiment [10] it was -8.09% (inactive); in experiment [11], -4.01% (inactive); in experiment [12], 0.612% (inactive). In addition, the inhibition of aggregation in experiment [2] is 32% (inactive). Also, the nuclei count is 58% in experiment [2] and 134% in experiment [3]. In addition, the z-score in experiment [4] (setting [13]) was -0.15; in experiment [4] (setting [14]) it was 1.95; in [4] (setting [15]), -0.53. Also, the fluorescence slope in experiment [6] was -0.305 (inactive). For the same compound, the NADPH fluorescence slope in experiment [7] is -1.8e-06 (inactive). The slope in experiment [8] was 0.00454 (inactive). Moreover, the call in [9] was inactive.

For `CCCCCCCCCCCCCCCC(O)C(N)CO` (stereo not given), in experiment [1], the cell count is 586. In addition, the inhibition in experiment [1] is 0.2% (inactive); in experiment [3], -75.6% (inactive); in experiment [5], 25.1% (inactive); in experiment [10], 61% (active); in [11], 18.8% (inactive); in experiment [12] it was 4.1% (inactive). In addition, the inhibition of aggregation in experiment [2] was -17.4% (inactive). For the same compound, the nuclei count in experiment [2] is 104%; in [3] it was 122%. The z-score in experiment [4] (setting [13]) was found to be 0.584; in experiment [4] (setting [14]), 2.76; in [4] (setting [15]), 2.96. For the same compound, the fluorescence slope in experiment [6] is -0.485 (inactive). For the same compound, the NADPH fluorescence slope in experiment [7] is -6.4e-05 (inactive). Moreover, the slope in experiment [8] is 0.00528 (inactive). Moreover, the outcome in experiment [9] is “inactive; toxic”.
